In PubChem BioAssay (NCATS):
Inconclusive results are not listed. Activity calls are given as the source filed them. Unless noted, the call rests on the fitted dose curve; in most records, active means well fitted curve in the direction sought with a large enough effect; inconclusive means small, poorly fitted or top-dose-only effect, or another doubt; inactive means no such curve, though single readings can be large; an effect the other way counts as inactive or inconclusive.

Tests used:
[1] = biological target: Lysosomal acid glucosylceramidase (Homo sapiens) (UniProt P04062); experiment: Glucocerebrosidase-p2 (AID 348; in the data active means potency below about 10 µM; further: potency means the concentration at half of the fitted maximal effect); details: purified GBA, blue fluorogenic substrate, 40 min
Sequence of Lysosomal acid glucosylceramidase (Homo sapiens) (P04062 whole entry, looked up): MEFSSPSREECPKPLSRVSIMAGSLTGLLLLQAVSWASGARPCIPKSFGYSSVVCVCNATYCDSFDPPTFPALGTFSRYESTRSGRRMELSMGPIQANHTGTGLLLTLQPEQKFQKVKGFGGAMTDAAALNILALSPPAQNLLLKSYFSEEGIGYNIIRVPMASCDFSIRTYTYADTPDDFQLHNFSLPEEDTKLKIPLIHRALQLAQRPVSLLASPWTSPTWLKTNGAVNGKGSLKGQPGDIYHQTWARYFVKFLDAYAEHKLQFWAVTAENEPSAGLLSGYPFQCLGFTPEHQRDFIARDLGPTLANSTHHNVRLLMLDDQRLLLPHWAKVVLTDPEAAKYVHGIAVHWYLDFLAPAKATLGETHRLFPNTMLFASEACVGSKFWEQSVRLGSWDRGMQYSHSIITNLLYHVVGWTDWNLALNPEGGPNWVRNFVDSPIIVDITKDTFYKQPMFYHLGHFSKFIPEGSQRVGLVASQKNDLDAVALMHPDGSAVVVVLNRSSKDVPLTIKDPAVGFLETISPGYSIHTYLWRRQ
Outline: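 Normal human glucocerebrosidase (0.2 nM) with blue fluorogenic substrate (80 uM final) in citrate/phosphate pH 5.9 with 10mM sodium taurocholate, 0.01% tween-20; 40 min RT, NaOH/glycine stop; fluorescence Ex 365/Em 440; AC50 from a titration from 0.6 nM upwards.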

[2] = AP1 Signaling Pathway (AID 357; active means well fitted curve in either direction with a large enough effect, not every such curve was filed as active;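 further: ME-180 reporter cells stimulated with EGF at its EC50 level; on the % scale 0 is the no-effect control and ±100 the full control effect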); details: ME-180 AP-1-bla reporter, EGF-induced, beta-lactamase ratio, 5 h; at 7.69 µM (top of the series) unless noted
Outline: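 A ratiometric CCF4 readout (405 nm excitation; 460 and 530 nm emission) quantified AP-1-driven beta-lactamase in ME-180 cells after 5 h with compound and EC50 EGF; AC50 values were derived for activators and inhibitors.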

[3] = Stat Signaling Pathway (AID 446; active means well fitted curve in either direction with a large enough effect, not every such curve was filed as active;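 further: ME-180 cervical cancer cells given 40 pM IL-6 alongside compound; SIE-controlled beta-lactamase reporter measured as 460/530 nm FRET emission ratio; on the % scale 0 is the no-effect control and ±100 the full control effect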); details: ME-180 SIE beta-lactamase reporter, IL-6 stimulated, 5 h; at 7.69 µM (top of the series) unless noted
Outline: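 FRET read-out (405 nm excitation, 460/530 nm emission) of a beta-lactamase reporter under a STAT-inducible element in ME-180 cervical carcinoma cells. Cells with compound receive 40 pM IL-6 for 5 h. Values are normalised to AC90 stimulation and AC90 JAK-inhibitor controls.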

[4] = biological target: Glucocorticoid receptor (Homo sapiens) (UniProt P04150); experiment: GR-GFP Redistribution (AID 450;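 active means compounds whose dose series gives a full or clear partial fitted curve of increased nuclear translocation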; further: potency means the concentration at half of the fitted maximal effect); details: U2OS GR-GFP nuclear translocation, laser cytometry, 2 h
Sequence of Glucocorticoid receptor (Homo sapiens) (P04150 whole entry, looked up, the tested form may be a part): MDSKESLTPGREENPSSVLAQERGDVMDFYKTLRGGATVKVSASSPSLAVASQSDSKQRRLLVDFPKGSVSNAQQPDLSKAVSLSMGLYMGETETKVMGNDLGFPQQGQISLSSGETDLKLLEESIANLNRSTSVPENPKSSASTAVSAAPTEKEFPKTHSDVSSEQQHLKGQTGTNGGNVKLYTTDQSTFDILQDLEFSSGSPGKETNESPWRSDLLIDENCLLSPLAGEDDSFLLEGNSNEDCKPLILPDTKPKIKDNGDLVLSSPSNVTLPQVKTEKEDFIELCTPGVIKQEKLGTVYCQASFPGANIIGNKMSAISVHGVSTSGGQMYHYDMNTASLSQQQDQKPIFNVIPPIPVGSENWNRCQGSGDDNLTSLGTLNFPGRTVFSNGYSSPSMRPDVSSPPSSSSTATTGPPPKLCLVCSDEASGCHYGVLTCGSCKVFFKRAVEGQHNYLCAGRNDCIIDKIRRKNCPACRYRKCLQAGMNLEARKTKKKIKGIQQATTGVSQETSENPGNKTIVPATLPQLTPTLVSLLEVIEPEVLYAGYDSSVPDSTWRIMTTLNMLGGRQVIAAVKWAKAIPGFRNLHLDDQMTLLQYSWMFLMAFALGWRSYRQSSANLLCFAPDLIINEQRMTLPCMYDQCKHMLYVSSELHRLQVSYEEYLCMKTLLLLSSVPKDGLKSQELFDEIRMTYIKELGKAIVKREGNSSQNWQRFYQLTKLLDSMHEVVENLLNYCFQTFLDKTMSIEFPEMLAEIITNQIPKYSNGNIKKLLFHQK

[5] = biological target: Glucocorticoid receptor (Homo sapiens) (UniProt P04150); experiment: GR-EFC Redistribution (AID 451; calls by dose curve; further: potency means the concentration at half of the fitted maximal effect); details: CHO-K1 GR-EFC translocation, beta-gal luminescence, 2 h
Outline: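 CHO-K1 cells expressing nuclear EA and GR-ED fragments of b-gal; compounds titrated up to 46 uM final, 2 h at 37 C. GR nuclear translocation read as complemented b-gal luminescence after 1 h RT detection.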

[6] = biological target: Mitogen-activated protein kinase 10 (Mus musculus) (UniProt Q61831); experiment: JNK3 AlphaScreen Assay (AID 530; active means well fitted curve in either direction with a large enough effect, not every such curve was filed as active;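 further: kinase came from lysate of stimulated human HepG2 cells; signal reports phosphorylation of biotinylated GST-cJun 1-79 at Ser73 with 10 µM ATP; on the % scale 0 is the no-effect control and ±100 the full control effect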); details: JNK3 lysate, c-Jun phosphorylation; series mostly up to 57.1 µM
Outline: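 HepG2 lysate (IL-1b/TNFa pre-activated) + biotin-GST-cJun 1-79 + anti-pSer73 cJun; cpd titration, 15 min RT; ATP 10 uM start; Tris pH 7.6, MgCl2, DTT, vanadate; beads in EDTA buffer; AlphaScreen.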

[7] = biological target: 3',5'-cyclic-AMP phosphodiesterase 4B (Homo sapiens) (UniProt Q07343); experiment: qHTS Assay for Inhibitors of PDE-IV (AID 607; active means well fitted activation curve with a large enough effect in the main read-out, with a control signal flat, not every such curve was filed as active; further: % of control where 0% means no effect); details: HEK293 ACTOne CNG channel cells, membrane potential fluorescence; series mostly up to 22.9 µM
Sequence of 3',5'-cyclic-AMP phosphodiesterase 4B (Homo sapiens) (Q07343 whole entry, looked up): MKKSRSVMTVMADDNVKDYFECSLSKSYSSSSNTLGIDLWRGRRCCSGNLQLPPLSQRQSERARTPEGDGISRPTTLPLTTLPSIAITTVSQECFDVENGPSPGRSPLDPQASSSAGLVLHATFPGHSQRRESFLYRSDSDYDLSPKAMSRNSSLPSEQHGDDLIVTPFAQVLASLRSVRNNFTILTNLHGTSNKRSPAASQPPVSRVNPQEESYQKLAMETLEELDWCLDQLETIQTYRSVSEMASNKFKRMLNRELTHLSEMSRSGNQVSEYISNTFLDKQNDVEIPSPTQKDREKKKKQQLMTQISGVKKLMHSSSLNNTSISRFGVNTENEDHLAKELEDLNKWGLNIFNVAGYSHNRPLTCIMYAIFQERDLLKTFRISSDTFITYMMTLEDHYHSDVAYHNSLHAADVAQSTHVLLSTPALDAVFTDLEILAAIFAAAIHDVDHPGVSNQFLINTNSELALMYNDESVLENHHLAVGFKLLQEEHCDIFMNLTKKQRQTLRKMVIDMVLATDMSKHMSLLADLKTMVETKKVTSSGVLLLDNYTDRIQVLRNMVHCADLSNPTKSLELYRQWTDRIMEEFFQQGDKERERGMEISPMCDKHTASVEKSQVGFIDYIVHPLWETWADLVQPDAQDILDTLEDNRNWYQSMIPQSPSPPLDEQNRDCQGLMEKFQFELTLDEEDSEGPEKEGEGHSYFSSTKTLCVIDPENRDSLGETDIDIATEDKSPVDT
Outline: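 Cell-based read-out of cAMP via a modified cyclic nucleotide-gated channel and membrane potential dye (535/590 nm) in HEK293 cells expressing PDE4 endogenously. Compounds tested up to 22.9 uM final; 100 uM RO 20-1724 reference.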

[8] = qHTS Assay for Lipid Storage Modulators (AID 1519; calls by dose curve); details: Drosophila S3 cells, BODIPY lipid droplet/cell ratio, laser cytometry, cells loaded with oleic acid; for activity change, negative = inhibition: at 57.5 µM (top of the series)
Outline: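 Cells seeded at 5,000 per well were treated with compounds over a concentration series and loaded with oleic acid (400 uM, as added). Lipid droplet fluorescence (488 nm excitation, 500-530 nm channel) was read by laser-scanning cytometry and normalized to 20 uM Triacsin C.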

[9] = biological target: Dual specificity protein kinase CLK4 (Homo sapiens) (UniProt Q9HAZ1); experiment: qHTS Assay for Inhibitors of CDC-like Kinase 4 (Kinase-Glo Assay) (AID 1770); details: recombinant Clk4, Kinase-Glo ATP depletion luminescence; series mostly up to 66.7 µM; further: nearly all actives have a fitted effect of over 65% in size; further: potency means the concentration at half of the fitted maximal effect
Sequence of Dual specificity protein kinase CLK4 (Homo sapiens) (Q9HAZ1 whole entry, looked up): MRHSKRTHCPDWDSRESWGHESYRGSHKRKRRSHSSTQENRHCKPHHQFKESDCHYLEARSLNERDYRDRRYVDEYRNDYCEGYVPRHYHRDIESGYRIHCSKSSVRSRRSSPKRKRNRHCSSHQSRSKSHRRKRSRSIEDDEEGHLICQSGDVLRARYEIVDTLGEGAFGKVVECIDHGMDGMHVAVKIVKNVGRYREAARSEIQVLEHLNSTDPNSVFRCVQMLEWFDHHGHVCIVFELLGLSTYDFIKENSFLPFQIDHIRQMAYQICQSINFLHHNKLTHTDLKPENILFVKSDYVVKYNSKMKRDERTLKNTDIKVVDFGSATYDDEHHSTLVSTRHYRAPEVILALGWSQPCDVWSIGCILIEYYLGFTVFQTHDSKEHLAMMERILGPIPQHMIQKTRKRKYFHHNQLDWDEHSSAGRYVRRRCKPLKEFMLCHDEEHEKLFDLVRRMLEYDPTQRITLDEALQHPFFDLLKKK
Outline: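 Inhibition was judged from remaining ATP, measured by Ultra-Glo luciferase bioluminescence after Clk4 (25 nM) had acted on RS peptide at 1 uM ATP for 4.5 hours, room temperature.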

[10] = biological target: Dual specificity protein kinase CLK4 (Homo sapiens) (UniProt Q9HAZ1); experiment: qHTS Assay for Inhibitors of CDC-like Kinase 4 (ADP-Glo Assay) (AID 1771); details: recombinant CLK4, ADP-Glo luminescence; series mostly up to 80 µM; further: nearly all actives have a fitted effect of over 70% in size; further: potency means the concentration at half of the fitted maximal effect
Outline: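 25 nM Clk4, 100 uM RS peptide, 1 uM ATP (final); 2 mM MgCl2, 0.5 mM EGTA, 2.5 mM DTT, 0.01% Triton X-100; 1 hr RT. ADP-Glo readout: ATP depletion 45 min, conversion/luciferase 30 min, luminescence.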

[11] = biological target: Dual specificity protein kinase CLK4 (Homo sapiens) (UniProt Q9HAZ1); experiment: qHTS Assay for Inhibitors of CDC-like Kinase 4 (ADP-FP Assay) (AID 1795); details: Transcreener ADP fluorescence polarization; series mostly up to 50 µM; further: nearly all actives have a fitted effect of over 60% in size; further: potency means the concentration at half of the fitted maximal effect
Outline: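 Inhibition of ADP formation by 6.25 nM Clk4 is measured using 1 uM ATP and 100 uM RS repeat peptide over one hour. Produced ADP displaces a fluorescent tracer from antibody, lowering polarization.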

[12] = biological target: Ubiquitin carboxyl-terminal hydrolase 1 (Homo sapiens) (UniProt O94782); experiment: Inhibitors of USP1/UAF1: Pilot qHTS (AID 504865); details: purified USP1/UAF1, Ub-rhodamine cleavage fluorescence; series mostly up to 54.9 µM; further: nearly all actives have a fitted effect of over 35% in size; further: potency means the concentration at half of the fitted maximal effect
Sequence of Ubiquitin carboxyl-terminal hydrolase 1 (Homo sapiens) (O94782 whole entry, looked up): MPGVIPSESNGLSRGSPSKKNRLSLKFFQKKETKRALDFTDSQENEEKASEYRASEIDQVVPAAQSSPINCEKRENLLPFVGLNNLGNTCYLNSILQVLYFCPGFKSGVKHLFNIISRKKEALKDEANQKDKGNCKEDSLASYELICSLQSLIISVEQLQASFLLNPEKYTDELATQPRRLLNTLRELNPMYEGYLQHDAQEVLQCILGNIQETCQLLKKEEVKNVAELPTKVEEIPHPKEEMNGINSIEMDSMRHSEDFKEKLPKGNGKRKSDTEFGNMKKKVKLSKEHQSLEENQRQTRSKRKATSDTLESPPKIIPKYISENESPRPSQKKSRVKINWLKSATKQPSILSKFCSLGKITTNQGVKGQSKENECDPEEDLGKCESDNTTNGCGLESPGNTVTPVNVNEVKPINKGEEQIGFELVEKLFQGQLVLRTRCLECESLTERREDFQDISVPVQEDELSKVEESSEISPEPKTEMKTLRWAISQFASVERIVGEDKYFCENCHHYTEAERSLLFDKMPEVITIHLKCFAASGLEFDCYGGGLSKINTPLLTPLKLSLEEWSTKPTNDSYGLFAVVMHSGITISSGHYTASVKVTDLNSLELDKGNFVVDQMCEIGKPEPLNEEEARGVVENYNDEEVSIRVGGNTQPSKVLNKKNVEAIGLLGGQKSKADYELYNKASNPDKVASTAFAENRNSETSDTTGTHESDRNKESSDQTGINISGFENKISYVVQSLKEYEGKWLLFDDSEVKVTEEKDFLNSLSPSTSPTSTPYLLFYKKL
Outline: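 Kinetic fluorescence assay: 1nM USP1/UAF1, 15 min compound preincubation, then 150nM Ub-Rho; 480/540 nm.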

[13] = Primary qHTS for small molecule stabilizers of the endoplasmic reticulum resident proteome: Secreted ER Calcium Modulated Protein (SERCaMP) assay (AID 1508630); details: SH-SY5Y GLuc-SERCaMP (Gaussia luciferase released on ER calcium loss) secretion, thapsigargin, luminescence; series mostly up to 38.4 µM; further: on the % scale 0 is the no-effect control and ±100 the full control effect
Outline: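 The SH-SY5Y reporter protocol was run at 3 concentrations up to 38.3 uM (primary) or 11 concentrations (follow-up): 16 h compound, 100 nM thapsigargin for 4 h, then extracellular luciferase luminescence.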

[14] = NFAT Signaling Pathway (AID 444; active means well fitted curve in either direction with a large enough effect, not every such curve was filed as active); details: Jurkat NFAT-bla M1, carbachol, beta-lactamase ratio, 5 h; at 7.69 µM (top of the series) unless noted
Outline: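 Jurkat cells with NFAT-driven β-lactamase reporter and co-expressed M1 receptor, stimulated with carbachol (final 1 uM, ~EC50), compound titration, 5 h at 37 °C. CCF4 loaded 1 h at RT; 460/530 nm ratio gave %activity and AC50.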

[15] = biological target: Cytochrome P450 3A4 (Homo sapiens) (UniProt P08684); experiment: qHTS Assay for Inhibitors and Substrates of Cytochrome P450 3A4 (AID 884); details: recombinant CYP3A4, Luciferin-PPXE luminescence; series mostly up to 57.1 µM; further: potency means the concentration at half of the fitted maximal effect; nearly all actives have a fitted effect of over 50% in size
Sequence of Cytochrome P450 3A4 (Homo sapiens) (P08684 whole entry, looked up): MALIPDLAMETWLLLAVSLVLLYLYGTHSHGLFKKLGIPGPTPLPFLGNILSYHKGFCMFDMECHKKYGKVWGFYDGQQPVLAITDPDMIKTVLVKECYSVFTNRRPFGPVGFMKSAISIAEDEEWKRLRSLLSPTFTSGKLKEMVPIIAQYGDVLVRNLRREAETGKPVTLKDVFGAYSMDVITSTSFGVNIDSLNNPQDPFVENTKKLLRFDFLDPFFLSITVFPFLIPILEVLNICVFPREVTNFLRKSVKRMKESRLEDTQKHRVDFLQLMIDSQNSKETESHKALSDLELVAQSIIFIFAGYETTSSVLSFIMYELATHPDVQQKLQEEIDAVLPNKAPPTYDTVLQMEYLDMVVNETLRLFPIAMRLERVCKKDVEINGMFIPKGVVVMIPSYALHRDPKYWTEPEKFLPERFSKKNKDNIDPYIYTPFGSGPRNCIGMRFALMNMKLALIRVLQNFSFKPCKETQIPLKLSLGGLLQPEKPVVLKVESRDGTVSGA
Outline: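 Luminescent readout of luciferin produced by CYP3A4 (20 nM) dealkylation of Luciferin-PPXE, 25 uM (its KM). NADPH-driven reaction ran 60 min at RT after 10 min compound preincubation; data scaled to 57 uM ketoconazole as 100% inhibition.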

[16] = biological target: Cytochrome P450 3A4 (Homo sapiens) (UniProt P08684); experiment: qHTS Assay for Activators of Cytochrome P450 3A4 (AID 885); details: recombinant CYP3A4, Luciferin-PPXE luminescence, 60 min; series mostly up to 57.1 µM; further: nearly all actives have a fitted effect of over 65% in size
Outline: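 Luminescent readout of luciferin formed from 25 uM Luciferin-PPXE (KM level) by 20 nM CYP3A4 in 200 mM KPO4, with 60 min NADPH-driven reaction at room temperature after 10 min compound exposure. Ketoconazole (57 uM) defined 100% inhibition.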

[17] = qHTS Assay for Identification of Small Molecule Agonists for Hypoxia Response Element Signaling Pathway (AID 914; active means well fitted activation curve with a large enough effect in the signal ratio, with a control signal flat, not every such curve was filed as active; the % refers to the signal ratio; further: % of control where 0% means no effect); details: ME-180 (cervical carcinoma) HRE-bla reporter, beta-lactamase ratio, CoCl2, 17 h; activation: stronger effect = higher value
Outline: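 AC50 values come from titration-series %Activity, taken as the 460/530nm ratio of CCF4 fluorescence (excitation 405nm). CellSensor HRE-bla ME-180 cells were treated 17 hours at 37 C with compound plus an EC50 level of CoCl2.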

[18] = measured here: cell count channel max response
[19] = measured here: lipid channel max response

Compound | Potency [1] | activity change, negative = inhibition [2] | activity, negative = inhibition [3] | Potency [4] | Potency [5] | outcome [6] | Potency [7] | activity change, negative = inhibition [8] | max response [8, 18] [%] | max response [8, 19] [%] | Potency [9] | Potency [10] | Potency [11] | Potency [12] | Potency [13] | activity change, negative = inhibition [14] | Potency [15] | Potency [16] | activation [17]
O=c1c(-c2ccc(F)cc2)nc2cnc(Oc3ccccc3)nc2n1Cc1cccs1 | > 11.4 µM (inactive) | -11.6% (inactive) | 1.3% (inactive) | > 9.22 µM (inactive) | > 46 µM (inactive) | inactive | inactive | -20.3% (inactive) | -6.12 | -29.7 | inactive | inactive | inactive | 3.16 µM (active) | inactive |  |  |  | 
Cc1noc(C)c1-c1cncnc1NCc1cccnc1 | > 11.4 µM (inactive) | 1.35% (inactive) | 14.8% (inactive) | > 46 µM (inactive) | > 46 µM (inactive) | inactive | inactive | 2.36% (inactive) | 4.31 | 5.44 | inactive | inactive | inactive | inactive | inactive | 4.9% (inactive) | 3.16 µM (active) | inactive | 
COc1ncc2nc(-c3ccc(F)cc3)c(=O)n(C3CC3)c2n1 | > 11.4 µM (inactive) | -9.24% (inactive) | -4.24% (inactive) |  | > 46 µM (inactive) |  | inactive | 4.43% (inactive) | 16.8 | 19.3 | inactive | inactive | inactive | inactive | inactive | -21.4% (inactive) |  |  | 
O=c1cnc2cncnc2n1Cc1ccc(F)cc1 | > 11.4 µM (inactive) | 8.77% (inactive) | -8.63% (inactive) | > 9.22 µM (inactive) | > 46 µM (inactive) | inactive |  | -2.55% (inactive) | -3.3 | -6.15 | inactive | inactive | inactive | inactive | inactive | -27.6% (inactive) |  | inactive | 
COCCn1c(=O)c(-c2cccc(C#N)c2)nc2cnc(OC)nc21 | > 11.4 µM (inactive) | -22.4% (inactive) | -9.77% (inactive) | > 9.22 µM (inactive) | > 46 µM (inactive) | inactive | inactive | 4.12% (inactive) | 19.6 | 22 | inactive | inactive | inactive | inactive | inactive | 4.96% (inactive) |  |  | -7.08% (inactive)
CN(C)Cc1ccccc1-c1cncnc1Nc1ccccc1 | > 11.4 µM (inactive) | 7.98% (inactive) | 13.5% (inactive) |  | > 46 µM (inactive) | inactive | inactive | 5.53% (inactive) | 18.6 | 26.9 | inactive | inactive | inactive | inactive | inactive |  |  |  | 
c1nc(N2CCNCC2)c2cc(-c3ccoc3)ccc2n1 | > 11.4 µM (inactive) | -10.9% (inactive) | -4.93% (inactive) | > 46 µM (inactive) |  | inactive | inactive | 3.07% (inactive) | 29.3 | 29.5 | 1.58 µM (active) | 3.16 µM (active) | 0.708 µM (active) | inactive | inactive | 9.12% (inactive) |  |  | 
